Source: PubChem
Shown are actives, neighbours in structure and some others; about 0.82% of the full set was active somewhere.
IP6K1 inhibitor = blocks human inositol hexakisphosphate kinase 1. Q92551. IP6K1 kinase, ADP-Glo luminescence, 2 h; stronger effect = lower value. activity change, % (series mostly up to about 58 µM). hit rate 0.81% among 140,000. AID 1645851; in the data active = activity change below about -25%
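ADP-Glo luminescence measures ADP made by human IP6K1 during a 2 h RT reaction with ATP/IP6 (mix at 1.3 mM/130 uM); top library doses 57.5 and 19.1 uM final.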
GPT2 inh = blocks human glutamate pyruvate transaminase 2 | Potency, µM (series often up to 57.7 µM), actives largely listed as inhibitors | AID 1671188 | Q8TD30 | Recombinant GPT2, coupled pyruvate oxidase/HRP Amplex Red fluorescence | hit rate 0.25% among 100,000; note: nearly all actives have a fitted effect of over 60% in size
Target sequence (Q8TD30 whole entry, looked up): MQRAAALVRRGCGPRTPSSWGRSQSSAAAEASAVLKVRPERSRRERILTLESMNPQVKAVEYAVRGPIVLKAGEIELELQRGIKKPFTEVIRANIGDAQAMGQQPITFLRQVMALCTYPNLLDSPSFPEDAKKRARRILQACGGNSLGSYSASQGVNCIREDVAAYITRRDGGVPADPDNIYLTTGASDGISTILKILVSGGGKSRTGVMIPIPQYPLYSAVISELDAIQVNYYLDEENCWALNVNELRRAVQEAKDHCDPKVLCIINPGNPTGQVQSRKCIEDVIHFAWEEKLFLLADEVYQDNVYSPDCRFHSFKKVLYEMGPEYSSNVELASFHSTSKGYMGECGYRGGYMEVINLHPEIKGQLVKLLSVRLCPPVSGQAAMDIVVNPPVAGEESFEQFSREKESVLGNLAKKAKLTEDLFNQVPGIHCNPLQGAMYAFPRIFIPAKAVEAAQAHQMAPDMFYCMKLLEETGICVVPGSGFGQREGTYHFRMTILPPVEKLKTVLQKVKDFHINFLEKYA
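Fluorescence read-out: pyruvate from GPT2 turnover coupled to pyruvate oxidase, HRP and Amplex Red (0.2mM ThPP, 0.2U/mL PO and HRP, 50uM Amplex final). Substrates 250uM a-KG, 2mM L-alanine; enzyme 10ng/uL; 30 min RT.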
IP6K1 inh cnf = human IP6K1 inhibition, confirmatory | shares compounds with IP6K1 inhibitor | recombinant IP6K1 kinase, ADP-Glo luminescence, 2 h | Potency, µM (top dose mostly 49 µM), actives largely listed as inhibitors | hit rate 13% among 1,200 | AID 1645852; note: nearly all actives have a fitted effect of over 65% in size
Each line names hits and unclear results; the compound was inactive in the other large screens (follow-up assays come after a bar, where shown); ! = repeats disagree. Unless noted, calls come from the whole dose curve; as a rule, active = well fitted curve in the direction sought with a large enough effect; inconclusive = small, poorly fitted or top-dose-only effect, or another doubt; inactive = no such curve, though single readings can be large; an effect the other way counts as inactive or inconclusive.

Cc1nc(NCc2ccc(N3CCCC3=O)cc2)cc(C2CC(O)C2)n1 (configuration not stated)	none
Cc1ccc(CNC2(Cc3cc(-c4ccccn4)on3)COC2)o1	GPT2 inh inconclusive
COc1ccc(CNC(=O)C[C@@H]2C[C@H]3O[C@H](CNC(=O)NCc4ccccc4)[C@@H](O)[C@H]3O2)cc1	none
CCOc1cc(C(=O)Nc2ccc(-c3nc4ncccc4o3)cc2C)cc(OCC)c1OCC	IP6K1 inhibitor -26.2 (no result: GPT2 inh) | IP6K1 inh cnf inactive
Cc1ccc(C(=O)Oc2c(S(=O)(=O)c3ccccc3)c(C)nn2-c2ccccc2)cc1	none (no result: GPT2 inh)
COC(=O)N1CC2(Cc3ccccc3N([S+](C)(=O)[O-])C2)C1	none
Cc1ccc(NC(=O)C(NS(=O)(=O)c2ccc3c(c2)CCC(=O)N3)c2ccccc2)cc1C (configuration not stated)	IP6K1 inhibitor -31.7 (no result: GPT2 inh) | IP6K1 inh cnf inactive
CC1CCN(c2ccc(-c3cccc(N)c3)nn2)CC1	IP6K1 inhibitor -44 | IP6K1 inh cnf inconclusive
O=C(NCc1ccco1)c1ccc2c(c1)N(Cc1ccccc1)C(=O)c1ccccc1S2	IP6K1 inhibitor -27.5 (no result: GPT2 inh) | IP6K1 inh cnf inconclusive
O=C(CC1CCCCC1)N1CCCC(c2noc(COc3ccccc3)n2)C1 (configuration not stated)	none
COc1cccc(CN2C[C@H]3[C@H](C2)[S+](=O)([O-])C(C)(C)C(=O)N3CCOc2ccccc2)c1	none
CCc1cc(NCc2nc(-c3ccncc3)n[nH]2)n2nc(C)c(C)c2n1	none
CC(=O)Oc1c(-c2ccc(NC(=O)c3ccco3)cc2)c(-c2cccc(C)c2)nn1-c1cccc(F)c1	GPT2 inh inconclusive
CCOc1cc(N2CCC(O)CC2)ccc1Nc1ncc2c(n1)N(C1CCCC1)CCC(=O)N2C	GPT2 inh inconclusive
CN(C)C(=O)C(=O)c1cn(C)c2cc(Cl)c(C(=O)N3CCC(Cc4ccc(F)cc4)CC3)cc12	GPT2 inh inconclusive
C=CCNC1=C2C[C@@H](C)C[C@H](OC)[C@@H](O)[C@@H](C)C=C(C)[C@H](OC(N)=O)[C@@H](OC)C=CC=C(C)C(=O)NC(=CC1=O)C2=O	none (no result: IP6K1 inhibitor)
COc1ccc(Br)cc1[C@@H]1Nc2ccc(C(=O)O)cc2[C@@H]2C=CC[C@@H]21	IP6K1 inhibitor -40.2 (no result: GPT2 inh) | IP6K1 inh cnf inconclusive
Cc1ccccc1C(=O)NC(C(=O)N1CCCC1)C1CCN(C(=O)c2ccc3c(c2)OCO3)CC1 (configuration not stated)	none
CCC1c2nccn2CCCN1C(=O)c1ocnc1C (configuration not stated)	none
Cc1ccc(CNC(=O)c2ccc3c(c2)NC(=O)C(CS(=O)(=O)Cc2cccc(F)c2)N3)cc1 (configuration not stated)	IP6K1 inhibitor -35 (no result: GPT2 inh) | IP6K1 inh cnf inactive
COc1ccc(CCC(=O)NCC2Cn3cccc3C(=O)N2Cc2cccnc2)cc1 (configuration not stated)	none
COc1cccc(-c2noc(CC3CCN(C(=O)COc4cccc(C)c4)CC3)n2)c1	IP6K1 inhibitor -25.3 | IP6K1 inh cnf inactive
N#Cc1ccc2ncnc(NCCc3ccccc3)c2c1	IP6K1 inhibitor -45 | IP6K1 inh cnf 10µM
CCOC(=O)c1cnc2ccc(Cl)cc2c1Nc1ccc(N2CCOCC2)cc1	IP6K1 inhibitor -25.4 (no result: GPT2 inh) | IP6K1 inh cnf inactive
Cn1cnc(C(=O)N2C[C@@H](COc3ccccc3)[C@H](C(N)=O)C2)c1	none
Cc1ccc(-n2nc(CO)c(C(=O)NC(C)CCCc3ccccc3)n2)cc1 (configuration not stated)	IP6K1 inhibitor -31.0 (no result: GPT2 inh) | IP6K1 inh cnf inactive
COc1cccc(-c2ccc(NC(=O)C3CCCN(C(=O)CC(F)(F)F)C3)cc2)c1 (configuration not stated)	none
Cc1noc(C)c1-c1cc2c(cc(-c3ccccc3)n2C)c(-c2ccnn2C)n1	IP6K1 inhibitor -45.2 | IP6K1 inh cnf inconclusive
CN1CC2(CCCN(CC3CC3)C2)c2cc(C(=O)NCCc3ccccc3)ccc21 (configuration not stated)	none
c1ccc(CN2CCNc3cnc(Nc4ccc(N5CCOCC5)cc4)cc3C2)cc1	GPT2 inh inconclusive
Cc1noc(C)c1-c1cc2c(cc(C)n2C)c(-c2ccnn2C)n1	none
O=C([C@H]1CCCN1C(=O)c1ccc(C(F)(F)F)cc1)N1CCC(N2CCOC2=O)CC1	none
Cc1noc([C@@H]2CN(Cc3c(F)cccc3F)C[C@H]2CO)n1	none
O=C(NCCn1ccn2nc(-c3ccc(F)cc3)cc2c1=O)c1ccc2[nH]ccc2c1	none
O=C1Nc2ccc(-c3ccc4c(c3)OCO4)cc2C(=O)N2CC[C@H](NC(=O)N3CCOCC3)[C@@H]12	none
COC(=O)c1cccc(NC2=NS(=O)(=O)c3ccccc32)c1	IP6K1 inhibitor -40 (no result: GPT2 inh) | IP6K1 inh cnf inconclusive
COc1ccccc1C(=O)N1CCCC(c2nn(-c3ccc(Cl)cc3)c(=O)[nH]2)C1 (configuration not stated)	none
Cc1cccc(CS(=O)(=O)CC2Nc3ccc(C(=O)NCc4ccccc4)cc3NC2=O)c1 (configuration not stated)	none (no result: GPT2 inh)
COc1ccccc1NC(=O)C1=C(C)Nc2nc3ccccc3n2C1c1ccccc1Cl (configuration not stated)	none (no result: GPT2 inh)
COc1cccc(CC(=O)Nc2ccc3c(c2)CN(CCc2ccccc2)C(=O)C(C)O3)c1 (configuration not stated)	none
Cc1cccc(OCC(=O)N2CCC(Cc3nc(-c4cnccn4)no3)CC2)c1	none
Nc1ccc(O)c([N+](=O)[O-])c1	IP6K1 inhibitor -28, GPT2 inh inconclusive | IP6K1 inh cnf 32µM
Cn1nccc1C(=O)N1CCCCCCNC(=O)CC1c1ccccc1 (configuration not stated)	none
CCc1nc2ccccc2n1CCCCOc1ccccc1C	IP6K1 inhibitor -29.5 (no result: GPT2 inh) | IP6K1 inh cnf inactive
O=C(Nc1cccc(-n2cccn2)c1)C1CCCN1C(=O)C1CC1 (configuration not stated)	none
O=C(Nc1ccc(F)c(F)c1)c1cc(S(=O)(=O)NC2CCCC2)ccc1F	none (no result: GPT2 inh)
Cc1ccc(Nc2c(-c3ccc(N4CCOCC4)cc3)nc3ncccn23)cc1	none (no result: GPT2 inh)
Cc1ccc(NC(=O)CCCc2nc(-c3ccco3)no2)cc1Cl	none (no result: GPT2 inh)
O=C(Nc1ccc(Br)cc1)c1cc(S(=O)(=O)NC2CCCC2)ccc1F	IP6K1 inhibitor -35 (no result: GPT2 inh) | IP6K1 inh cnf inactive
Cc1ccc(-c2ccc3nnc(CNC(=O)c4ccc(F)c(F)c4)n3n2)cc1	none
O=C(Cc1ccc(-c2ccccc2)cc1)NCCS(=O)(=O)N1CCN(c2ccccc2)CC1	none (no result: GPT2 inh)
CC(Oc1ccccc1)C(=O)Nc1ccccc1C(=O)OCc1cc(=O)n2nc(C(C)C)sc2n1 (configuration not stated)	none (no result: GPT2 inh)
Cc1nn(-c2ccccc2)c2c1C(C1CC1)N(C1CCN([S+](=O)([O-])c3ccccc3)C1)C2=O (configuration not stated)	none (no result: GPT2 inh)
C[C@](N)(Cc1ccc(O)cc1)C(=O)O	none
C/C=C(\C)C(=O)O[C@H]1[C@@H](O[C@]2(COC(=O)CC(C)C)O[C@H](COC(=O)C(C)C)[C@@H](OC(C)=O)[C@@H]2O)O[C@H](COC(C)=O)[C@@H](O)[C@@H]1O	IP6K1 inhibitor -38 | IP6K1 inh cnf inconclusive
CCOc1ccc(C2C(C(=O)OC)=C(C)NC3=C2C(=O)c2ccccc23)cc1OC (configuration not stated)	IP6K1 inhibitor -27.0 (no result: GPT2 inh) | IP6K1 inh cnf inconclusive
c1cnc2nc(-c3c[nH]c4ncccc34)[nH]c2c1	IP6K1 inhibitor -43.7! | IP6K1 inh cnf inconclusive
CCCCCn1c(CCCNC(=O)c2ccc(Cl)cc2)nc2ccccc21	IP6K1 inhibitor -39 (no result: GPT2 inh) | IP6K1 inh cnf inactive
O=C(CSc1oc(-c2ccco2)nc1S(=O)(=O)c1ccc(Cl)cc1)c1ccc(Cl)cc1	IP6K1 inhibitor -27 (no result: GPT2 inh) | IP6K1 inh cnf inactive
